Assay [1] has as its target human Vitamin D Receptor (VDR), VDR (gene 7421) (UniProt P11473). Kind of assay: ATG_VDR_TRANS: Attagene TRANS-FACTORIAL HepG2 Assay for human Vitamin D Receptor (VDR) (AID 2283022; active = hit-call score of the fitted dose curve at least 0.9, where 1 is the maximum). The procedure, abridged:
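Multiplexed TRANS reporter in HepG2; 24 h treatment; reporter mRNA by RT-PCR plus capillary electrophoresis; upregulation scored relative to DMSO.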

A short description of assay [2]: BSK_3C_SRB: Viability Assessment in the BioMAP Diversity Plus: 3C Assay (AID 2283023).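 Note: cells read 24 h after compound dosing; fitted both ways against DMSO so a hit may be signal rise or drop.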 The note with it: primary human endothelial cells (HUVEC). The procedure, abridged:
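Overt cytotoxicity is gauged in parallel confluent HUVEC cultures by SRB total-protein staining at the time of biomarker measurement, 24 h after dosing. Gain or loss of signal is fitted versus DMSO.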

Read-out in assay [3]: Matrix Metallopeptidase 1 (MMP1), MMP1 (gene 4312)
Kind of assay: BSK_BE3C_MMP1: BioMAP Diversity Plus: BE3C Assay for Matrix Metallopeptidase 1 (MMP1) Biomarker Activity (AID 2283024). The note with it: primary human bronchial epithelial cells; actives raise or lower the signal. The gist of the method:
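Primary human bronchial epithelial cells were dosed with test chemicals, and MMP1 levels were measured by ELISA 24 h later. Data were fitted bidirectionally against DMSO as the negative control and activity baseline.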

The nature of assay [4]: BSK_3C_Vis: BioMAP Diversity Plus: 3C Assay for Morphology Visualization (AID 2283025).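 Note: fitted both ways so gain or loss versus DMSO counts.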 The note with it: primary human endothelial cells (HUVEC). The procedure, abridged:
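Human umbilical vein endothelial cells in the 3C system were imaged by light microscopy 24 h after chemical dosing to record cell morphology. Activity was fitted bidirectionally against DMSO as negative control and baseline; the endpoint serves as a background control.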

Read-out in assay [5]: Pselectin, SELP (gene 6403)
Kind of assay: BSK_4H_Pselectin: BioMAP Diversity Plus: 4H Assay for Pselectin Biomarker Activity (AID 2283026). The settings on record: primary human endothelial cells (HUVEC); actives raise or lower the signal. The procedure, abridged:
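Primary human umbilical vein endothelial cells were exposed to test chemical for 24 h, then cell-surface P-selectin was quantified by ELISA. Activity was fitted bidirectionally against DMSO as negative control and baseline.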

Assay [6] is described as follows: BSK_4H_SRB: Viability Assessment in the BioMAP Diversity Plus: 4H Assay (AID 2283027).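 For AC50: curves fitted both ways versus DMSO so AC50 may be loss or gain.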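 Note: cells exposed to compound for 24 h before staining.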 The settings on record: primary human endothelial cells (HUVEC). The procedure, abridged:
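Human umbilical vein endothelial cells were dosed with chemical and, after 24 h, fixed with 10% TCA, stained with 0.1% sulforhodamine B, and read at 560 nm to give total protein as a cytotoxicity measure. Bidirectional fitting relative to DMSO control.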

Assay [7] in a line: BSK_BE3C_SRB: Viability Assessment in the BioMAP Diversity Plus: BE3C Assay (AID 2283028).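 For AC50: fitted both ways so AC50 may mark signal gain or loss versus DMSO.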 The settings on record: primary human bronchial epithelial cells. The gist of the method: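 SRB total-protein staining (0.1%, after TCA fixation) of chemically dosed human bronchial epithelial primary cells at 24 h; DMSO serves as the negative control for bidirectional curve fitting.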

Read-out in assay [8]: Thrombomodulin, THBD (gene 7056)
Put plainly: BSK_3C_Thrombomodulin: BioMAP Diversity Plus: 3C Assay for Thrombomodulin Biomarker Activity (AID 2283029). The note with it: primary human endothelial cells (HUVEC); actives raise or lower the signal. The procedure, abridged:
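Primary human umbilical vein endothelial cells (3C system) were exposed to chemical for 24 h, then thrombomodulin levels were measured by ELISA. Activity was fitted bidirectionally against the DMSO negative control as baseline.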

Read-out in assay [9]: Urokinase-type plasminogen activator receptor (uPAR), PLAUR (gene 5329)
Kind of assay: BSK_4H_uPAR: BioMAP Diversity Plus: 4H Assay for Urokinase-type plasminogen activator receptor (uPAR) Biomarker Activity (AID 2283030). The note with it: primary human endothelial cells (HUVEC); actives raise or lower the signal. The gist of the method:
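Endpoint derived via bidirectional curve fitting against DMSO baseline; readout was ELISA detection of uPAR on umbilical vein endothelial cells at 24 h post-treatment, with SRB-stained parallel cultures assessing cytotoxicity.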

Read-out in assay [10]: Vascular endothelial growth factor receptor 2 (Homo sapiens) (UniProt P35968)
Kind of assay: BSK_4H_VEGFRII: BioMAP Diversity Plus: 4H Assay for Vascular endothelial growth factor receptor 2 (VEGFR2) Biomarker Activity (AID 2283031).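 For AC50: cell-surface VEGFR2 protein level quantified by ELISA.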 The settings on record: primary human endothelial cells (HUVEC); actives raise or lower the signal. The procedure, abridged:
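In this multiplexed HUVEC system, biomarker ELISA was performed after 24 h chemical exposure. Parallel SRB staining (TCA fixation, 560 nm) tracked cytotoxicity; DMSO served as baseline.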

“And” between values parts separate entries of the source, which are not always exact repeats. Equal values may be shown once. Results filed as inconclusive are left out. A structure can be active in one record and inactive in another. The source made the active and inactive calls. Rule for the calls, unless noted: active = hit-call score of the fitted dose curve at least 0.9, where 1 is the maximum; inactive = score below 0.9.

Among the data in PubChem BioAssay (EPA / NIEHS) are outcome and AC50 values, retold here.

The term AC50 denotes the concentration giving half of the maximal activity seen.

human Vitamin D Receptor (VDR), VDR (gene 7421), sequence (P11473 whole entry, looked up): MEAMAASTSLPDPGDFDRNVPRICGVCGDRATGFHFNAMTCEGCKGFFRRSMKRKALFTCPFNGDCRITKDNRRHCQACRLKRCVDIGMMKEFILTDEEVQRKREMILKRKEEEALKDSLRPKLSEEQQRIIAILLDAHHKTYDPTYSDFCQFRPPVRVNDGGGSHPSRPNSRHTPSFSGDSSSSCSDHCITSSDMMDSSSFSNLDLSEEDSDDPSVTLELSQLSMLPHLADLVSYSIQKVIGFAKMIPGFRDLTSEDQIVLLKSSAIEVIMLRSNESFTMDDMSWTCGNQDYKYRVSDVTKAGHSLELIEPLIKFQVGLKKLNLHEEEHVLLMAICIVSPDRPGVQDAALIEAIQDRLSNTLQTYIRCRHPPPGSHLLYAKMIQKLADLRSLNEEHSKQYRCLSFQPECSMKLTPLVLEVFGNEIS

Take `COS(=O)(=O)OC`: the call in assay [1], in assay [2], in [3], in assay [4], in assay [5] and in assay [6] was inactive. The result in assay [7], in assay [8], in [9] and in assay [10] was inactive.

As for `O=C(O)C(F)(F)C(F)(F)C(F)(F)C(F)(F)C(F)(F)C(F)(F)C(F)(F)C(F)(F)C(F)(F)F`, the concentration at half-maximal activity (AC50) in assay [2] was 31.3 µM (active) and 53 µM (active) and 51.6 µM (active); in [3], 32.4 µM (active); in [5], 50.1 µM (active) and 49.5 µM (active); in assay [6], 36.5 µM (active) and 52.1 µM (active) and 55 µM (active); in assay [7], 29.6 µM (active) and 12.6 µM (active) and 15.8 µM (active); in assay [9] it was 47 µM (active) and 55 µM (active). Moreover, the AC50 in assay [10] was 43.2 µM (active) and 55.4 µM (active). Further, the outcome in assay [3], in assay [4], in assay [5], in [8], in assay [9] and in assay [10] was inactive.

Consider `Sc1ccccc1`, for which the compound was called inactive in [1], in assay [2], in assay [3], in [4], in assay [5] and in [6]. The result in assay [7], in assay [8], in assay [9] and in assay [10] was inactive.

As for `CC(C)(c1ccccc1)c1ccc(O)cc1`, the call in assay [1], in [3], in assay [8] and in assay [10] was inactive. The AC50 in assay [2] is 30.2 µM (active); in [4], 37.5 µM (active); in [5] it was 32.6 µM (active); in [6] it was 30.5 µM (active); in assay [7], 32.3 µM (active); in assay [9], 32 µM (active).

For the compound `C[C@]12CCC(=O)C=C1CC[C@@H]1[C@@H]2CC[C@]2(C)C(=O)CC[C@@H]12`, the result in [2], in assay [3], in assay [4], in [5], in assay [6] and in assay [7] was inactive. Besides, the outcome in assay [8] and in assay [10] was inactive.

`C=CC(N)=O`: the compound was classed as inactive in assay [1], in [2], in assay [3], in assay [4], in assay [5] and in [6]. In addition, the result in assay [7], in assay [8], in assay [9] and in assay [10] was inactive.

As to `CCC(C)(c1ccc(O)cc1)c1ccc(O)cc1`, the AC50 in assay [2] is 30 µM (active); in [3], 20 µM (active); in assay [4], 39 µM (active); in [5], 32.1 µM (active); in assay [6], 24.3 µM (active); in assay [9], 34.8 µM (active). Also, the outcome in assay [7], in assay [8] and in assay [10] was inactive.

Consider `N#Cc1ccc(N(CC(N)=O)CC(F)(F)F)cc1C(F)(F)F`, for which the outcome in assay [2], in assay [3], in assay [4], in assay [5], in [6] and in assay [7] was inactive. For the same compound, the result in [8], in [9] and in assay [10] was inactive.

For `CCCCCCCCCC[N+](C)(C)CCCCCCCCCC`, the half-maximal activity concentration (AC50) was 2 µM (active) in assay [2]; 4.95 µM (active) in assay [3]; 4.15 µM (active) in [4]; 1.99 µM (active) in assay [5]; 2.01 µM (active) in [6]; 5.15 µM (active) in [7]. The figures for the concentration at half-maximal activity (AC50) in [9] and in assay [10] were 6.83 µM (active) and 2.01 µM (active), respectively. In addition, in assay [8], the outcome was inactive.

Consider `Cc1ccccc1O`, for which the result in [1], in assay [2], in assay [3], in assay [4], in assay [5] and in assay [6] was inactive. The result in assay [7], in assay [8], in assay [9] and in [10] was inactive.

On to `Nn1cnnc1`, for which the result in [2], in assay [3], in assay [4], in [5], in [6] and in assay [7] was inactive. Further, the outcome in [8], in [9] and in assay [10] was inactive.

Regarding `O=NN(c1ccccc1)c1ccccc1`, the outcome in assay [2], in assay [3], in assay [4], in [5], in [6] and in assay [7] was inactive. The result in [8], in assay [9] and in assay [10] was inactive.

Take `CCC(C)c1cc([N+](=O)[O-])cc([N+](=O)[O-])c1O` (configuration not stated): the AC50 in [2] was 10 µM (active); in [4], 9.8 µM (active); in assay [5], 10.6 µM (active); in [6] it was 12.6 µM (active); in [9], 11.5 µM (active); in assay [10], 8.81 µM (active). The outcome in [3], in [7] and in assay [8] was inactive.

As to `Cc1cc(O)ccc1Cl`, the outcome in assay [1], in [2], in assay [3], in assay [4], in assay [5] and in assay [6] was inactive. The outcome in assay [7], in assay [8], in [9] and in [10] was inactive.

In the case of `O=C(O)C(F)(F)C(F)(F)C(F)(F)C(F)(F)C(F)(F)F`, the outcome in assay [2], in assay [3], in assay [4], in assay [5], in assay [6] and in assay [7] was inactive. In addition, the outcome in [8], in assay [9] and in [10] was inactive.

Consider `Oc1ccc(Cl)cc1Cl`, for which the result in assay [2], in assay [3], in assay [4], in assay [5], in [6] and in [7] was inactive. The outcome in [8], in [9] and in [10] was inactive.

On to `CCOCCOC(C)=O`, for which the outcome in assay [2], in assay [3], in [4], in [5], in assay [6] and in [7] was inactive. In addition, the outcome in assay [8], in [9] and in assay [10] was inactive.
